The text below walks through data of PubChem BioAssay AID932 (The Scripps Research Institute Molecular Screening Center, 2007).

The whole screen tested about 200,000 compounds, of which about 5,100 (2.5%) were called active. This is one part of a sample in which actives are shown more often than they occur. Values without a mark were called inactive.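 Rule for the calls: active = activation above the screen-wide mean activation plus 3 SD (cut at about 130% in these data); inactive = the rest.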

The nature of the experiment: potentiators of IFN-gamma driven STAT1 reporter – cell-based, HTS, luciferase reporter, primary screen (AID 932).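 Note: raw ratio to IFN-gamma control signal so 100% means no change and 0% no light.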 The conditions noted are these: NIH 3T3 STAT1-luciferase reporter, luminescence, at 5.5 µM, hits give high values, 100% = IFN-gamma alone, no compound.
On to `CC(=O)c1sc(NC(=O)CCCOc2ccccc2C)nc1C`, for which the activation (% of control) was 105%. The same measure for `CCCCNC(=O)Nc1c(C)cc(SC#N)cc1C`: 97.9%; for `Cc1cc(NC(=O)CSc2nccn2-c2ccc([N+](=O)[O-])cc2)no1`: 95.1%; for `COC(=O)c1ccc(NCC(=O)c2ccccc2)cc1`: 133% (active). The same measure for `O=C(O)Cc1sc(-c2ccc(C(=O)O)cc2)nc1-c1ccccc1`: 93.7%; for `NS(=O)(=O)c1ccc(NC(=S)Nc2ccc(Br)c(Cl)c2)cc1`: 94.5%; for `Clc1ccc(-c2nnc(SCc3nc4ccccc4s3)o2)cc1`: 122%. For `COCCNc1nc(N)c([N+](=O)[O-])c(NCCO)n1`, the activation (% of control) is 114%. As for `COc1ccc(C(=O)Nc2ccc(S(=O)(=O)NC(C)C)cc2)cc1`, the figure is 93.8%; as for `COc1cc(CNc2ncn[nH]2)ccc1OCc1ccccc1C`, 131% (active). Consider `COc1ccc(/C=N/NC(=O)CNC(=O)c2ccc(S(=O)(=O)N3CCCC3)cc2)c(OC)c1`, for which the activation (% of control) was 99.5%. The same measure for `Cc1ccc(NC(=O)c2sccc2C)cc1[N+](=O)[O-]`: 138% (active); for `CCn1nc(C(=O)OCC(=O)N2c3ccccc3CC2C)c2ccccc2c1=O` (configuration not stated): 94.7%; for `Cc1ccc(NC(=O)c2oc(=O)c3ccccc3c2-c2ccccc2)c(C)c1`: 97.1%. As for `COc1ccc(-n2c(C)cc(C(=O)CSc3nnc(-c4cccs4)o3)c2C)cc1`, the figure is 85.5%; as for `CCc1ccc(NC(=O)N2CCN(c3ccccc3)CC2)cc1`, 109%. The same measure for `O=C(CNC(=O)COc1ccccc1)NCCc1ccccn1`: 104%.

Consider `COc1ccc(NC(=S)N2N=CCC2c2ccccc2)cc1` (configuration not stated), for which the activation (% of control) was 135% (active). As for `COc1ccc(-n2nnnc2SCC(=O)Nc2ccccc2)cc1`, the activation (% of control) is 99.3%. Regarding `COc1ccc(C(C(=O)NC2CCCCC2)N(C(=O)Cc2c[nH]c3ccccc23)c2ccccc2)cc1OC` (configuration not stated), the activation (% of control) was 105%. The same measure for `COc1ccc(CCNC(=O)COC(=O)/C=C/c2cccs2)cc1OC`: 90.8%. As for `CCOC(=O)c1ccc(-c2ccc(C(=O)Nc3cccnc3)o2)cc1`, the figure is 132% (active); as for `O=C(NC1CC1)c1cccc(Br)c1`, 98.5%; as for `CSc1ccc(/C=N\NC(=O)COc2ccc(Cl)cc2Br)cc1`, 103%. With `O=C(Nc1ccc(-c2nnc(-c3ccccc3)o2)cc1)C1CCCO1` (configuration not stated), the activation (% of control) was 168% (active). The same measure for `CSc1ccc(C#N)cc1NC(=O)c1cccc(Cl)c1`: 106%.

Consider `CCOC(=O)N/N=C/c1cccnc1`, for which the activation (% of control) was 102%.

For `c1ccc(Nc2nc(-c3ccncc3)cs2)nc1`, the activation (% of control) was 193% (active). As for `CCCCN1C(=O)CCC(C(=O)O)C1c1ccc(OC)cc1` (configuration not stated), the figure is 107%; as for `O=S(=O)(c1cccc(C(F)(F)F)c1)N1CCN(c2cnccn2)CC1`, 108%; as for `CN(C)CCCCCN(C)Cc1cc2ccccc2o1`, 91.6%. The same measure for `O=C(O)/C=C\C(=O)Nc1ccc(OCc2ccccc2)cc1`: 120%; for `CN(C)c1ccc(/C=N/NC(=O)c2ccc(Cn3cc(Br)cn3)o2)cc1`: 135% (active); for `CN(C)Cc1ccc(F)cc1Sc1cc(Cl)ccc1Cl`: 98.7%.

As to `CN(C)CCn1c(=S)[nH]c2ccc(Cl)cc2c1=O`, the activation (% of control) is 95.1%. As for `COc1cc(S(=O)(=O)N2CCOCC2)ccc1NC(=O)COc1ccc(N(C)S(=O)(=O)c2ccc(C)cc2)cc1`, the figure is 88.9%; as for `CC1(C)CC(=O)C2=C(C1)Nc1cc(C(=O)c3ccccc3)ccc1NC2c1ccccn1` (configuration not stated), 104%; as for `O=C(CS(=O)(=O)Cc1ccccc1)NCC1CCCO1` (configuration not stated), 94.5%. As for `COc1ccc(C2CC(c3cccs3)=NN2c2ccccc2)cc1` (configuration not stated), the activation (% of control) is 93.2%. As to `O=C(Nc1ccc2c(c1)C(=O)OC2)Nc1cccc2ccccc12`, the activation (% of control) is 93.7%. The same measure for `O=C(NCCN1C(=O)S/C(=C\c2cccnc2)C1=O)c1cccc(OC(F)F)c1`: 101%. The same measure for `O=C(Nn1c(-c2ccccc2)nc2ccccc2c1=O)c1ccc([N+](=O)[O-])cc1`: 95.4%; for `Cc1ccc2cc3cc(C(=O)N4CCCCCC4)oc3nc2c1`: 169% (active). The same measure for `c1cnc(Nc2nc(-c3ccc4ccccc4c3)cs2)nc1`: 164% (active).

Turning to `O=c1cc(CO)oc(C(Nc2cccc(C(F)(F)F)c2)c2ccccn2)c1O` (configuration not stated), the activation (% of control) was 99.4%.

Consider `O=C(CSc1nnnn1-c1ccc(O)cc1)N1N=C(c2ccc3ccccc3c2)CC1c1ccccc1` (configuration not stated), for which the activation (% of control) was 110%. The same measure for `C/C(=N\OC(=O)c1ccccc1)c1c(C)nc2cc(C)ccn12`: 99.5%. The same measure for `COc1ccc(C(C)=O)cc1CSc1nc2nc(C)cc(C)n2n1`: 93.7%. As for `COc1ccc(-n2c(C)nc3c(cnn3-c3ccccc3)c2=O)cc1`, the figure is 88.7%; as for `COc1ccc(CCNc2nc(-c3cccc(NC(C)=O)c3)cs2)cc1OC`, 88.5%.

In the case of `COc1ccc(C=Nc2cccc3ncccc23)cc1`, the activation (% of control) is 99.7%. As for `CCn1nnnc1SCC(=O)c1ccc(C)cc1C`, the figure is 145% (active). The same measure for `CCNC(=O)NNC(=O)C1CC(c2cccs2)=NO1` (configuration not stated): 100%; for `CC(=O)Cn1ncc(N2CCOCC2)c(Br)c1=O`: 104%. As for `COc1ccc(C2Nc3ccccc3C(=O)N2c2ccc(Cl)cc2)cc1Cn1cc([N+](=O)[O-])cn1` (configuration not stated), the figure is 181% (active); as for `Cc1nnc(CN(C)Cc2cn[nH]c2-c2ccc(-c3ccccc3)cc2)o1`, 114%; as for `CN1CCCC(OC(=O)COc2ccc(Br)cc2)C1` (configuration not stated), 101%.

Turning to `Cc1c(Cl)cnc(NC(=O)COC(=O)c2ccc(S(=O)(=O)NCc3ccco3)cc2)c1Cl`, the activation (% of control) was 101%. With `COc1cc(NC(=O)c2ccc3c(c2)OCO3)ccc1NC(=O)c1cccs1`, the activation (% of control) is 101%. The same measure for `CC(C)(C)NC(=O)NC(=O)COC(=O)C1(C)CC1(Cl)Cl` (configuration not stated): 104%; for `O=C(N/N=C/c1ccccn1)C12CC3CC(CC(C3)C1)C2`: 103%. As for `CCC(=O)Nc1cccc(NC(=O)c2cccnc2)c1`, the figure is 98.6%; as for `C=CCN1C(=O)C(O)(CC(=O)c2ccccn2)c2ccccc21` (configuration not stated), 104%; as for `COc1ccc(CCNC(=O)C(=O)NCc2ccccc2C)cc1OC`, 96.8%. The same measure for `Cc1nn2c3cc(N4CCOCC4)ccc3nc2c2ccccc12`: 134% (active).

In the case of `O=C(NCCc1c[nH]c2ccccc12)C(=O)NCC1CCCO1` (configuration not stated), the activation (% of control) was 109%. The same measure for `COc1cccc(-c2nc3cc(C)ccc3o2)c1`: 106%; for `CC(C)CCN1CCN(Cc2ccc(C(F)(F)F)cc2)CC1CCO` (configuration not stated): 100%. As for `Cc1nc(N)c(Br)c(C)c1Br`, the activation (% of control) was 96.7%. As for `Nc1ccc(-c2nnc(-c3ccc(-c4ccccc4)cc3)o2)cc1`, the figure is 139% (active); as for `COc1cccc(-n2nc(C(=O)N3CCN(Cc4ccccc4)CC3)c3ccccc3c2=O)c1`, 99.9%.

Consider `Cc1ccsc1C(=O)N/N=C/c1ccc([N+](=O)[O-])cc1`, for which the activation (% of control) was 146% (active).

For `O=C1NC(c2ccc(-c3ccccc3[N+](=O)[O-])o2)C(C(=O)c2ccc(Cl)cc2)C(O)(C(F)(F)F)N1` (configuration not stated), the activation (% of control) was 102%. As for `CCOC(=O)c1sc2nc(SC)nc(-c3ccccc3)c2c1N`, the figure is 90%; as for `O=C(Nc1ccc2nc3n(c(=O)c2c1)CCCCC3)c1ccccc1Cl`, 101%. The same measure for `O=C(NC1=NCCS1)c1ccc(Cl)s1`: 141% (active); for `CCCc1nnc(NC(=O)c2cccs2)s1`: 115%; for `O=C(Nc1cccc(F)c1)c1coc(=O)c(Br)c1`: 89.3%. As for `CC(C)C(NC(=O)c1ccc(Cl)cc1)C(=O)O` (configuration not stated), the activation (% of control) was 110%.

On to `CCOC(=O)/C(=N\Nc1ccccc1[N+](=O)[O-])c1csc(Nc2ccccc2)n1`, for which the activation (% of control) was 102%. As for `Cc1cccc(OC(=O)c2sc3ncn(C)c(=O)c3c2C)c1`, the figure is 134% (active). As for `COc1ccc(NC(=O)/C(C#N)=C\c2cc(OC)c(OCc3ccc(C(=O)O)cc3)cc2Br)cc1`, the figure is 96.6%; as for `COc1cccc(/C(C)=N/Nc2ncc(Cl)cc2Cl)c1`, 126%; as for `O=C(Nc1ccncc1)c1ccccc1[N+](=O)[O-]`, 105%. The same measure for `O=C(Nc1ccc(Br)cn1)c1ccc([N+](=O)[O-])cc1Cl`: 142% (active). `CN(C)c1ccnc2sc(C(=O)c3ccccc3)c(N)c12`: the activation (% of control) is 153% (active). As for `CC(=O)Nc1ccc(-c2csc(NC(=O)Nc3ccccc3)n2)cc1`, the activation (% of control) is 95.7%.

In the case of `CCOC(=O)NC(=O)C(=CNc1cccc(OC)c1)C(=O)NC(=O)OCC`, the activation (% of control) is 93.9%. Regarding `COc1ccccc1-c1nnc(NC(=O)c2ccc3ncsc3c2)o1`, the activation (% of control) was 122%. As to `CS(=O)(=O)N(CC(=O)N1CCCC1)Cc1ccccc1`, the activation (% of control) was 98.3%. As for `Cc1cccc(NC(=O)Nc2cccc(Oc3c(F)c(F)c(F)c(F)c3F)c2)c1`, the figure is 101%; as for `Cc1ccc(NC(=O)c2csc3c2CCCC3)cc1`, 176% (active). For the compound `CC1CCN(S(=O)(=O)c2ccc3ncn(CC(=O)N(C)C4CCCCC4)c(=O)c3c2)CC1`, the activation (% of control) was 100%. The same measure for `COc1ccc(/C=N/Nc2nc3ccccc3o2)cc1OC`: 153% (active). Consider `Cc1ccc(-n2c(C)cc(C(=O)CSc3nnc4ccccn34)c2C)cc1`, for which the activation (% of control) is 150% (active). As for `CC1(C)CC(=O)C/C(=N\NC(=O)c2cccs2)C1`, the figure is 101%. The same measure for `CCN(CC)S(=O)(=O)c1ccc(NC(=O)c2cccnc2Cl)c(NC(=O)c2cccnc2Cl)c1`: 88.7%; for `CCCNC(=S)N1CCCC(c2nc3ccccc3[nH]2)C1` (configuration not stated): 94.6%. As for `N#Cc1c(N)nc2c(c1N)CC(C(F)(F)F)O2` (configuration not stated), the figure is 92.8%.

Consider `Cc1ccc(SCC(=O)c2sc(-c3ccccc3)nc2C)cc1`, for which the activation (% of control) was 102%. As for `N/C(=N\OC(=O)/C=C/c1ccccc1)c1ccc(Br)cc1`, the figure is 98.9%; as for `c1ccc(-n2ncc3c(N4CCCC4)ncnc32)cc1`, 115%.
